Assay results reported in PubChem BioAssay (NCATS).
Records with an inconclusive call do not appear. Active and inactive are the calls of the source. Calls come from the whole dose curve; as a rule, active = well fitted inhibition curve with a large enough effect; inconclusive = small, poorly fitted or top-dose-only effect; inactive = flat fitted curve, though single readings scatter.

Each molecule was assayed against Phospholipid hydroperoxide glutathione peroxidase GPX4 (Homo sapiens) (UniProt P36969) (assay: Primary qHTS Assay for Inhibitors of Recombinant Selenoprotein Glutathione Peroxidase 4 (GPX4) (AID 1845192; note: nearly all actives have a fitted effect of over 65% in size; note: potency is the fitted concentration of half-maximal effect; for activity change, negative = inhibition: % is set by controls: 0 for no effect and ±100 for the full control effect)). Conditions: recombinant GPX4, GR-coupled NADPH fluorescence, 15 min; series mostly up to 50 µM; activity change, negative = inhibition: at the top concentration.
Phospholipid hydroperoxide glutathione peroxidase GPX4 (Homo sapiens), sequence (P36969 whole entry, looked up): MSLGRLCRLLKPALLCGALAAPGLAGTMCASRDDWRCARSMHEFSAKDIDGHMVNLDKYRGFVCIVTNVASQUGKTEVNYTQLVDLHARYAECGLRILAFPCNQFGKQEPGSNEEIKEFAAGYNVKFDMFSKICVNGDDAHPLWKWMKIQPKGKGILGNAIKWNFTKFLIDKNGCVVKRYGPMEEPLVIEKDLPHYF
Summary of the method: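 GR-coupled readout: 100 nM GR, 1 mM GSH, 0.5 mM NADPH; NADPH fluorescence (ex 340/em 450 nm) read at t=0 and after 15 min RT. GPX4 200 nM, preincubated 30 min with compound; substrate 0.5 mM CHP.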

Structure (SMILES)	activity change, negative = inhibition	outcome	Potency
CC(=O)N1CCN([C@H]2CCN(C(=O)N(C)[C@H](C)c3cc(C(F)(F)F)cc(C(F)(F)F)c3)[C@@H](c3ccc(F)cc3C)C2)CC1	-19.1% (inactive)	–	–
C=C1C(=O)O[C@@H]2C[C@@H](C)[C@]34C[C@]5(C(=O)O[C@H]6CC(C)=C([C@H](C)CCCO)[C@H](OC(=O)C(C)CC)[C@H]65)[C@@H](C(C)=C3C[C@@H]12)[C@H]4OC(C)=O (stereo partly specified)	-25.6% [at 15.3 µM] (inactive)	–	–
COc1ccccc1-c1c[nH]c2ncc(-c3cncc(C(=O)N(C)C)c3)cc12	–	inactive	–
Fc1ccccc1CNCc1ccc(-c2ccnc3[nH]ccc23)cc1	–	–	16.1 µM (active)
CCCCc1nc(C)c(CC(=S)N(C)C)c(=O)n1Cc1ccc(-c2ccccc2-c2nn[nH]n2)cc1	-27.2% (inactive)	–	–
Clc1ccccc1CNCC1CCC(CNCc2ccccc2Cl)CC1 (stereo unspecified)	1.93% (inactive)	–	–
CNc1nc(-c2ccc3c(N)n[nH]c3c2)cc(N2CC(C(=O)NC3CCCCC3)CCC2C)n1 (stereo unspecified)	-4.78% (inactive)	–	–
CC[C@H]1OC(=O)[C@H](C)[C@@H](O[C@H]2C[C@@](C)(OC)[C@@H](O)[C@H](C)O2)[C@H](C)[C@@H](O[C@@H]2O[C@H](C)C[C@H](N(C)C)[C@H]2O)[C@](C)(O)C[C@@H](C)/C(=N/OCOCCOC)[C@H](C)[C@@H](O)[C@]1(C)O	-10.9% (inactive)	–	–
C[C@@H](CN1CCC(n2c(=O)[nH]c3cc(Cl)ccc32)CC1)NC(=O)c1ccc2ccccc2c1	-4.22% (inactive)	–	–
CC1=CC(=O)[C@@]2(C(C)C)C[C@@H]12	-28.5% (inactive)	–	–
C=C1C(=O)O[C@@H]2/C=C(/C)CC3C=C(C[C@H](OC(=O)/C(C)=C\C)[C@@H]12)C(=O)O3 (stereo partly specified)	–	inactive [at 27.8 µM]	–
COc1ccc2c(c1)CN(C(=O)CCN1CCC(Cc3ccccc3)CC1)CCS2	-6.24% [at 27.8 µM] (inactive)	–	–
COc1ccc(-c2nc(-c3cc(C(F)(F)F)cc(C(F)(F)F)c3)n(Cc3ccc(C(N)=O)cc3)c2-c2ccc(OC)cc2)cc1	-21.5% (inactive)	–	–
CNc1cc(OC)c(C(=O)N[C@@H]2CCN(Cc3ccccc3)[C@@H]2C)cc1Cl	-0.913% (inactive)	–	–
CC(=O)Nc1ccc(C(=O)Nc2ccccc2N)cc1	–	–	inactive
CCOC(=O)CCC(=O)O[C@H]1[C@H](O[C@@H]2[C@@H](C)[C@H](O[C@H]3C[C@@](C)(OC)[C@@H](O)[C@H](C)O3)[C@@H](C)C(=O)O[C@H](CC)[C@@](C)(O)[C@H](O)[C@@H](C)C(=O)[C@H](C)CC2(C)O)O[C@H](C)C[C@@H]1N(C)C (stereo partly specified)	–	–	inactive
C=C(C(=O)O)C1CC2=C(C)C(=O)CC2C(C)CC1O (stereo unspecified)	–	inactive	–

Structure (SMILES)	activity change, negative = inhibition	outcome	Potency
CCC(=O)Nc1cccc(Oc2nc(Nc3ccc(N4CCN(C)CC4)cc3OC)ncc2Cl)c1	–	–	inactive
Cc1cc(CN)cc(C)c1NC(=O)c1ccc(-c2cc(Cl)ccc2Cl)o1	-10.2% (inactive)	–	–
C=C1C(=O)O[C@@H]2C[C@@]3(C)CCC[C@H](C)C3=C[C@H]12	-0.686% (inactive)	–	–
C=C1C(=O)O[C@@H]2[C@H]1[C@H](O)C[C@]1(C)[C@@H](O)CC=C(C)[C@@H]21	0.947% (inactive)	–	–
CC(C)c1ccc(NC(=O)C(c2ccccc2)N(C)C(=O)Cc2c[nH]c3ccccc23)cc1 (stereo unspecified)	-16.7% (inactive)	–	–
Cc1cc(C)c(NC(=O)N(Cc2ccc3c(c2)Cc2ccccc2-3)C2CCCCCC2)c(C)c1	-6.43% (inactive)	–	–
Cn1nccc1Nc1nccc(-c2ccn([C@H](CO)c3ccc(Cl)c(F)c3)c(=O)c2)n1	–	–	inactive
C[N+]1(C)[C@@H]2CC[C@H]1CC(OC(=O)C(O)c1ccccc1)C2 (stereo partly specified)	-2.21% (inactive)	–	–
CC1CCN(c2cc(NC(=O)c3ccccc3)ncn2)CC1	4.94% (inactive)	–	–
CCOc1ccc(-c2nc(-c3cccc4c3CCC4NCCO)no2)cc1OCC (stereo unspecified)	-1.3% (inactive)	–	–
CCC(=O)c1cc(-c2ccc(Cl)cc2)n(-c2ccc(S(N)(=O)=O)cc2)c1C	-10% (inactive)	–	–
COc1cc2nc(-c3cc(F)ccc3O)nc(N[C@@H]3CNC[C@H]3C(C)(C)O)c2cc1OC	–	–	inactive
COc1cccc(NC[C@@H](O)Cn2c3ccc(Br)cc3c3cc(Br)ccc32)c1	4.04% (inactive)	–	–
O=C(/C=C/n1cnc(-c2cc(C(F)(F)F)cc(C(F)(F)F)c2)n1)NNc1cnccn1	3.25% (inactive)	–	–
COc1ccc(Cl)cc1[C@@]1(F)C(=O)Nc2cc(C(F)(F)F)ccc21	-11.8% (inactive)	–	–
C[C@H](NC(=O)C(C)(C)Oc1ccc(C(F)(F)F)cn1)[C@@H](Cc1ccc(Cl)cc1)c1cccc(C#N)c1	-24.8% (inactive)	–	–

The molecules below were run against Luciferin 4-monooxygenase (Photinus pyralis) (UniProt P08659) (assay: Primary firefly luciferase (FLuc) qHTS assay for identification of artifact compounds. (AID 1845220; note: nearly all actives have a fitted effect of over 60% in size;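 for activity change, negative = inhibition: plate controls were DMSO vehicle for no effect and no enzyme for full effect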)). Conditions: purified firefly luciferase, luminescence, 5 min; series mostly up to 54.1 µM; activity change, negative = inhibition: at the top concentration.
Summary of the method: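 Reaction readout was CCD-imaged luminescence, taken 5 min after adding 10 nM purified firefly enzyme to compound-treated wells holding 10 uM luciferin and ATP in pH 7.6 buffer.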

Structure (SMILES)	outcome	activity change, negative = inhibition
CC(=O)N1CCN([C@H]2CCN(C(=O)N(C)[C@H](C)c3cc(C(F)(F)F)cc(C(F)(F)F)c3)[C@@H](c3ccc(F)cc3C)C2)CC1	inactive	–
C=C1C(=O)O[C@@H]2C[C@@H](C)[C@]34C[C@]5(C(=O)O[C@H]6CC(C)=C([C@H](C)CCCO)[C@H](OC(=O)C(C)CC)[C@H]65)[C@@H](C(C)=C3C[C@@H]12)[C@H]4OC(C)=O (stereo partly specified)	–	-8.76% [at 25.7 µM] (inactive)
COc1ccccc1-c1c[nH]c2ncc(-c3cncc(C(=O)N(C)C)c3)cc12	–	4.77% (inactive)
Fc1ccccc1CNCc1ccc(-c2ccnc3[nH]ccc23)cc1	–	0.355% (inactive)
CCCCc1nc(C)c(CC(=S)N(C)C)c(=O)n1Cc1ccc(-c2ccccc2-c2nn[nH]n2)cc1	inactive	–
Clc1ccccc1CNCC1CCC(CNCc2ccccc2Cl)CC1 (stereo unspecified)	inactive	–
CNc1nc(-c2ccc3c(N)n[nH]c3c2)cc(N2CC(C(=O)NC3CCCCC3)CCC2C)n1 (stereo unspecified)	inactive	–
CC[C@H]1OC(=O)[C@H](C)[C@@H](O[C@H]2C[C@@](C)(OC)[C@@H](O)[C@H](C)O2)[C@H](C)[C@@H](O[C@@H]2O[C@H](C)C[C@H](N(C)C)[C@H]2O)[C@](C)(O)C[C@@H](C)/C(=N/OCOCCOC)[C@H](C)[C@@H](O)[C@]1(C)O	–	4% (inactive)
C[C@@H](CN1CCC(n2c(=O)[nH]c3cc(Cl)ccc32)CC1)NC(=O)c1ccc2ccccc2c1	–	4.07% (inactive)
CC1=CC(=O)[C@@]2(C(C)C)C[C@@H]12	inactive	–
CN(C)CC(=O)Nc1ccc2[nH]c(=O)c3ccccc3c2c1	–	-11.3% (inactive)
C=C1C(=O)O[C@@H]2/C=C(/C)CC3C=C(C[C@H](OC(=O)/C(C)=C\C)[C@@H]12)C(=O)O3 (stereo partly specified)	inactive	–
COc1ccc2c(c1)CN(C(=O)CCN1CCC(Cc3ccccc3)CC1)CCS2	–	-0.0949% [at 25.7 µM] (inactive)
COc1ccc(-c2nc(-c3cc(C(F)(F)F)cc(C(F)(F)F)c3)n(Cc3ccc(C(N)=O)cc3)c2-c2ccc(OC)cc2)cc1	–	-0.822% (inactive)
CNc1cc(OC)c(C(=O)N[C@@H]2CCN(Cc3ccccc3)[C@@H]2C)cc1Cl	–	-14.8% (inactive)
CC(=O)Nc1ccc(C(=O)Nc2ccccc2N)cc1	–	-24.6% [at 25.7 µM] (inactive)
CCOC(=O)CCC(=O)O[C@H]1[C@H](O[C@@H]2[C@@H](C)[C@H](O[C@H]3C[C@@](C)(OC)[C@@H](O)[C@H](C)O3)[C@@H](C)C(=O)O[C@H](CC)[C@@](C)(O)[C@H](O)[C@@H](C)C(=O)[C@H](C)CC2(C)O)O[C@H](C)C[C@@H]1N(C)C (stereo partly specified)	inactive	–
C=C(C(=O)O)C1CC2=C(C)C(=O)CC2C(C)CC1O (stereo unspecified)	inactive	–
CCC(=O)Nc1cccc(Oc2nc(Nc3ccc(N4CCN(C)CC4)cc3OC)ncc2Cl)c1	inactive	–

Structure (SMILES)	outcome	activity change, negative = inhibition
Cc1cc(CN)cc(C)c1NC(=O)c1ccc(-c2cc(Cl)ccc2Cl)o1	inactive	–
C=C1C(=O)O[C@@H]2C[C@@]3(C)CCC[C@H](C)C3=C[C@H]12	–	-0.984% (inactive)
C=C1C(=O)O[C@@H]2[C@H]1[C@H](O)C[C@]1(C)[C@@H](O)CC=C(C)[C@@H]21	inactive	–
O=C(Nc1cccc(C(F)(F)F)c1)c1ccccc1NCc1ccncc1	–	1.89% (inactive)
Cc1cc(C)c(NC(=O)N(Cc2ccc3c(c2)Cc2ccccc2-3)C2CCCCCC2)c(C)c1	inactive	–
CN(Cc1ccc(C(=O)O)cc1)c1ccc(OCc2c(-c3c(Cl)cccc3Cl)noc2C2CC2)nc1C(F)(F)F	–	-1.03% (inactive)
Cn1nccc1Nc1nccc(-c2ccn([C@H](CO)c3ccc(Cl)c(F)c3)c(=O)c2)n1	inactive	–
C[N+]1(C)[C@@H]2CC[C@H]1CC(OC(=O)C(O)c1ccccc1)C2 (stereo partly specified)	inactive	–
CC1CCN(c2cc(NC(=O)c3ccccc3)ncn2)CC1	–	-22.4% (inactive)
CCOc1ccc(-c2nc(-c3cccc4c3CCC4NCCO)no2)cc1OCC (stereo unspecified)	–	3.74% (inactive)
CCC(=O)c1cc(-c2ccc(Cl)cc2)n(-c2ccc(S(N)(=O)=O)cc2)c1C	–	-6.03% (inactive)
COc1cc2nc(-c3cc(F)ccc3O)nc(N[C@@H]3CNC[C@H]3C(C)(C)O)c2cc1OC	–	3.98% (inactive)
COc1cccc(NC[C@@H](O)Cn2c3ccc(Br)cc3c3cc(Br)ccc32)c1	inactive	–
O=C(/C=C/n1cnc(-c2cc(C(F)(F)F)cc(C(F)(F)F)c2)n1)NNc1cnccn1	–	3.07% (inactive)
COc1cc(-c2cc(-c3cccc(O)c3)cnc2N)cc(OC)c1OC	inactive	–
COc1c(N2CC3CCCNC3C2)c(F)cc2c(=O)c(C(=O)O)cn(C3CC3)c12 (stereo unspecified)	–	0.249% (inactive)
COc1ccc(Cl)cc1[C@@]1(F)C(=O)Nc2cc(C(F)(F)F)ccc21	–	1.5% (inactive)
COc1ccc(-c2c(C)c(C(=O)NN3CCCCC3)nn2-c2ccc(Cl)cc2Cl)cc1	inactive	–
C[C@H](NC(=O)C(C)(C)Oc1ccc(C(F)(F)F)cn1)[C@@H](Cc1ccc(Cl)cc1)c1cccc(C#N)c1	inactive	–
